According to PubChem BioAssay AID1159580 (chemical genetic matrix, 2015):
Among all 5,500 compounds or so, about 2,000 (36%) were called active. Inconclusive results (about 18%) are left out. Cut-off read from the data, not from the text of the source: active = normalized growth mostly below about 0.91 (no sharp cut-off); inconclusive = no clear call, values can overlap the other calls; inactive = mostly above about 0.92. The list shows a part of the results.

Test: chemical genetic growth profiling, strain panel (AID 1159580);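 note: tested at 20 µM; growth read once vehicle control cultures reached saturation at 30 °C; 1 = growth at the plate median or of vehicle wells; lower values mean less growth of the strain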
Conditions: growth OD

Measured: normalized growth

COc1ccc(C(=O)CC(=O)c2ccc(C(C)(C)C)cc2)cc1
active: S. cerevisiae deletion strains, locus YLR262C, strain YPT6 (second series), stronger effect = lower value 0.801
inactive: S. cerevisiae deletion strains, locus YJR075W, strain HOC1, stronger effect = lower value 0.936 | S. cerevisiae deletion strains, locus YKL009W, strain mrt4, stronger effect = lower value 1.02 | S. cerevisiae deletion strains, locus YKL068W, stronger effect = lower value 0.996 | S. cerevisiae deletion strains, locus YKL085W, strain MDH1 (second series), stronger effect = lower value 0.989 | S. cerevisiae deletion strains, locus YKL085W, strain MDH1, stronger effect = lower value 0.989 | S. cerevisiae deletion strains, locus YKL160W, strain elf1, stronger effect = lower value 0.982 | S. cerevisiae deletion strains, locus YKL190W, strain CNB1, stronger effect = lower value 0.986 | S. cerevisiae deletion strains, locus YKR001C, strain vps1, stronger effect = lower value 1 | S. cerevisiae deletion strains, locus YKR026C, strain gcn3, stronger effect = lower value 0.988 | S. cerevisiae deletion strains, locus YKR091W, strain srl3, stronger effect = lower value 0.99 | S. cerevisiae deletion strains, locus YLL001W, strain dnm1, stronger effect = lower value 0.998 | S. cerevisiae deletion strains, locus YLL026W, stronger effect = lower value 0.998 | S. cerevisiae deletion strains, locus YLL041C, strain sdh2, stronger effect = lower value 0.972 | S. cerevisiae deletion strains, locus YLR027C, strain aat2, stronger effect = lower value 0.988 | S. cerevisiae deletion strains, locus YLR039C, strain RIC1, stronger effect = lower value 0.884 | S. cerevisiae deletion strains, locus YLR058C, strain SHM2, stronger effect = lower value 1.01 | S. cerevisiae deletion strains, locus YLR102C, strain apc9, stronger effect = lower value 1 | S. cerevisiae deletion strains, locus YLR113W, strain HOG1, stronger effect = lower value 0.969 | S. cerevisiae deletion strains, locus YLR221C, strain rsa3, stronger effect = lower value 0.937 | S. cerevisiae deletion strains, locus YLR258W, strain gsy2, stronger effect = lower value 0.971 | S. cerevisiae deletion strains, locus YLR262C, strain YPT6, stronger effect = lower value 0.903 | S. cerevisiae deletion strains, locus YLR268W, strain sec22, stronger effect = lower value 1 | S. cerevisiae deletion strains, locus YLR320W, strain mms22, stronger effect = lower value 0.956 | S. cerevisiae deletion strains, locus YLR330W, strain CHS5, stronger effect = lower value 1 | S. cerevisiae deletion strains, locus YLR342W, strain FKS1 (second series), stronger effect = lower value 1.1 | S. cerevisiae deletion strains, locus YLR342W, strain FKS1, stronger effect = lower value 0.992 | S. cerevisiae deletion strains, locus YLR357W, strain rsc2, stronger effect = lower value 1.03 | S. cerevisiae deletion strains, locus YLR370C, strain arc18, stronger effect = lower value 1 | S. cerevisiae deletion strains, locus YLR371W, strain rom2, stronger effect = lower value 1.01 | S. cerevisiae deletion strains, locus YLR384C, strain iki3, stronger effect = lower value 1.01 | S. cerevisiae deletion strains, locus YLR418C, strain cdc73, stronger effect = lower value 0.952 | S. cerevisiae deletion strains, locus YML016C, strain PPZ1, stronger effect = lower value 1 | S. cerevisiae deletion strains, locus YML032C, strain rad52, stronger effect = lower value 1 | S. cerevisiae deletion strains, locus YML120C, strain ndi1, stronger effect = lower value 1 | S. cerevisiae deletion strains, locus YML124C, strain tub3, stronger effect = lower value 1 | S. cerevisiae deletion strains, locus YMR058W, strain fet3, stronger effect = lower value 0.996 | S. cerevisiae deletion strains, locus YMR078C, strain ctf18, stronger effect = lower value 1.01 | S. cerevisiae deletion strains, locus YMR125W, strain sto1, stronger effect = lower value 0.977 | S. cerevisiae deletion strains, locus YMR129W, stronger effect = lower value 0.983 | S. cerevisiae deletion strains, locus YMR205C, strain PFK2, stronger effect = lower value 0.97 | S. cerevisiae deletion strains, locus YMR223W, strain ubp8, stronger effect = lower value 1 | S. cerevisiae deletion strains, locus YMR231W, strain pep5, stronger effect = lower value 1.02 | S. cerevisiae deletion strains, locus YMR263W, strain SAP30, stronger effect = lower value 0.988 | S. cerevisiae deletion strains, locus YMR307W, strain GAS1, stronger effect = lower value 0.746 | S. cerevisiae deletion strains, locus YNL067W, strain RPL9B, stronger effect = lower value 0.912 | S. cerevisiae deletion strains, locus YNL071W, strain lat1, stronger effect = lower value 0.998 | S. cerevisiae deletion strains, locus YNL128W, strain TEP1, stronger effect = lower value 0.98 | S. cerevisiae deletion strains, locus YNL153C, strain GIM3, stronger effect = lower value 0.996 | S. cerevisiae deletion strains, locus YNL183C, strain NPR1, stronger effect = lower value 0.958 | S. cerevisiae deletion strains, locus YNL209W, strain ssb2, stronger effect = lower value 1.02 | S. cerevisiae deletion strains, locus YNL233W, strain BNI4, stronger effect = lower value 0.995 | S. cerevisiae deletion strains, locus YNL248C, strain rpa49, stronger effect = lower value 0.963 | S. cerevisiae deletion strains, locus YNL250W, strain rad50, stronger effect = lower value 0.993 | S. cerevisiae deletion strains, locus YNL271C, strain bni1, stronger effect = lower value 1 | S. cerevisiae deletion strains, locus YNL298W, strain CLA4, stronger effect = lower value 1.02 | S. cerevisiae deletion strains, locus YNL307C, strain MCK1, stronger effect = lower value 1.01 | S. cerevisiae deletion strains, locus YNL322C, strain KRE1 (second series), stronger effect = lower value 1.01 | S. cerevisiae deletion strains, locus YNL322C, strain KRE1, stronger effect = lower value 0.994 | S. cerevisiae deletion strains, locus YNR049C, strain mso1, stronger effect = lower value 0.987 | S. cerevisiae deletion strains, locus YNR052C, strain pop2, stronger effect = lower value 1.01 | S. cerevisiae deletion strains, locus YOL006C, strain TOP1, stronger effect = lower value 0.82 | S. cerevisiae deletion strains, locus YOL012C, strain htz1 1.06 | S. cerevisiae deletion strains, locus YOL147C, strain pex11, stronger effect = lower value 1 | S. cerevisiae deletion strains, locus YOR001W, strain rrp6, stronger effect = lower value 0.979 | S. cerevisiae deletion strains, locus YOR061W, strain CKA2, stronger effect = lower value 1 | S. cerevisiae deletion strains, locus YOR069W, strain VPS5, stronger effect = lower value 1 | S. cerevisiae deletion strains, locus YOR070C, strain gyp1, stronger effect = lower value 0.986 | S. cerevisiae deletion strains, locus YOR080W, strain dia2, stronger effect = lower value 1.01 | S. cerevisiae deletion strains, locus YOR083W, strain WHI5, stronger effect = lower value 0.98 | S. cerevisiae deletion strains, locus YOR106W, strain vam3, stronger effect = lower value 0.904 | S. cerevisiae deletion strains, locus YOR136W, strain idh2, stronger effect = lower value 0.99 | S. cerevisiae deletion strains, locus YOR144C, strain elg1, stronger effect = lower value 1 | S. cerevisiae deletion strains, locus YOR184W, strain ser1, stronger effect = lower value 0.955 | S. cerevisiae deletion strains, locus YOR231W, strain MKK1, stronger effect = lower value 1.01 | S. cerevisiae deletion strains, locus YOR265W, strain rbl2, stronger effect = lower value 0.998 | S. cerevisiae deletion strains, locus YOR270C, strain vph1, stronger effect = lower value 0.827 | S. cerevisiae deletion strains, locus YOR290C, strain snf2, stronger effect = lower value 0.991 | S. cerevisiae deletion strains, locus YOR316C, strain cot1, stronger effect = lower value 1 | S. cerevisiae deletion strains, locus YPL051W, strain arl3, stronger effect = lower value 0.992 | S. cerevisiae deletion strains, locus YPL055C, strain LGE1, stronger effect = lower value 0.88 | S. cerevisiae deletion strains, locus YPL078C, strain atp4, stronger effect = lower value 0.998 | S. cerevisiae deletion strains, locus YPL106C, strain sse1, stronger effect = lower value 1 | S. cerevisiae deletion strains, locus YPL240C, strain hsp82, stronger effect = lower value 0.995 | S. cerevisiae deletion strains, locus YPL241C, strain CIN2, stronger effect = lower value 0.988 | S. cerevisiae deletion strains, locus YPL256C, strain CLN2, stronger effect = lower value 1 | S. cerevisiae deletion strains, locus YPR119W, strain clb2, stronger effect = lower value 0.998 | S. cerevisiae deletion strains, locus YPR141C, strain kar3, stronger effect = lower value 0.996 | S. cerevisiae deletion strains, locus YPR163C, strain tif3, stronger effect = lower value 1.01 | S. cerevisiae deletion strains, locus YPR167C, strain met16, stronger effect = lower value 1 | S. cerevisiae deletion strains, strain wtn01, stronger effect = lower value 0.996 | S. cerevisiae strains, strain wild type, stronger effect = lower value 0.975
